# Bioassay records deposited in PubChem by National Center for Advancing Translational Sciences (NCATS).
# GLP-1R agonist – GLP-1 receptor (human) agonism; AID 624172; Potency, µM (series often up to 45.6 µM), for the others: at the highest dose activation, actives largely listed as activators; HEK293 GLP-1R CRE-luciferase, luminescence, 4-6 h; cells express a hypersensitive GLP-1R form; P43220; 380,000 compounds, 0.007% hits; note: potency is the fitted concentration of half-maximal effect; % of control where 0% means no effect
# DRD3 antagonist – blocks the human D3 dopamine receptor; P35462; max response, negative = inhibition, %; D3R cells, DiscoveRx beta-arrestin luminescence, antagonist mode; hits give low values; AID 652054; 360,000 compounds, 2.5% hits; in the data active = max response below about -50%; inconclusive = no clear call, values can overlap the other calls; note: % is set by controls: 0 for no effect and ±100 for the full control effect
# Target sequence (P35462 whole entry, looked up): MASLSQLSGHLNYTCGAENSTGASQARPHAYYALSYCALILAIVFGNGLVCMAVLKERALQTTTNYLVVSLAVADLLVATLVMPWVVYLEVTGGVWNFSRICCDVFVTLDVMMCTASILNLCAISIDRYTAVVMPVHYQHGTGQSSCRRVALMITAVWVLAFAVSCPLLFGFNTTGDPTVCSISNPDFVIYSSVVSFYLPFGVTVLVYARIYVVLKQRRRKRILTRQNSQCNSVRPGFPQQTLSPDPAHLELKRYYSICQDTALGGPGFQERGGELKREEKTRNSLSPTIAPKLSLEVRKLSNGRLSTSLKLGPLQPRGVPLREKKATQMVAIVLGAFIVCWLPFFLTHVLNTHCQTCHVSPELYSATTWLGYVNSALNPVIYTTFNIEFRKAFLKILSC
#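 Cells expressing the human receptor were seeded at 1500 cells/well, incubated overnight at 37 degrees C in 5% CO2, then exposed to library compounds with dopamine controls for 90 minutes at 37 degrees C before luminescent detection.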
# GLP-1R inv ag – acts as inverse agonist at human GLP-1 receptor | P43220 | HEK293 GLP-1R CRE-luciferase, luminescence, 24 h; GLP-1R form is constitutively active | Potency, µM (titrated, usually from 38.3 µM), inactives show top-dose activity change, negative = inhibition, actives largely listed as inhibitors | 410,000 compounds, 1.6% hits; note: potency is the fitted concentration of half-maximal effect; % is set by controls: 0 for no effect and ±100 for the full control effect; nearly all actives have a fitted effect of over 55% in size
#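 Assay principle: reduced luminescence from a cAMP-responsive reporter in HEK293 cells co-expressing a constitutively active GLP-1R. Conditions: 24 hr compound incubation, 37 deg C, 5% CO2.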
# DRD3 agonist – agonists of human D3 dopamine receptor | P35462 | D3R DiscoveRx beta-arrestin cells, luminescence, 90 min | max activation, % | 410,000 compounds, 0.58% hits | AID 652048; in the data active = max activation above about 30%; note: 0% is about no effect
#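 Agonist-mode cell screen: cells plated at 1500/well and incubated overnight at 37 °C, then exposed to library compounds for 90 min at 37 °C. Detection reagent was added for 30–60 min at room temperature, and luminescence was read.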
# * marks the source's active call; other numbers are inactive results; u = inconclusive; x = no result given; ! = not active in a repeat; [ ] = dose if it differs, or a comment. This is a sample that favours compounds with a hit; in the whole collection about 4.3% have one here. Unless noted, calls come from the whole dose curve; as a rule, active = well fitted curve in the direction sought with a large enough effect; inconclusive = small, poorly fitted or top-dose-only effect, or another doubt; inactive = no such curve, though single readings can be large; an effect the other way counts as inactive or inconclusive.
SMILES,GLP-1R agonist,DRD3 antagonist,GLP-1R inv ag,DRD3 agonist
CCC1CCc2sc(C(=O)NCC(c3ccc(OC)cc3)N3CCOCC3)cc2C1 (stereo not given),7.0%,-90.5*,u,-5.1
CCN(C(=O)CCNC(=O)Cn1cnc2ccccc2c1=O)c1ccccc1F,7.2%,8.0,-2.7%,3.6
CN(C)c1ccc(C(=O)Nc2nnc(C3=COCCO3)o2)cc1,-0.8%,3.6,-16.1%,-4.4
CCOC(=O)c1c(NC(=O)c2cc(-c3ccc(Br)cc3)on2)sc(C)c1C,x,x,7.2%,4.5
Cc1ccc(NC(=O)Nc2cc3c(cc2N2CCCCC2)n(C)c(=O)n3C)cc1Cl,-4.8%,x,-1.0%,-12.0
COc1cccc2cc(C(C)N(CCCN3CCOCC3)C(=S)Nc3c(C)cccc3C)oc12 (stereo not given),7.8%,-21.6,u,-11.6
Cc1cc(C)n2cc(CSc3nc4cc(Cl)ccc4o3)nc2n1,21.0%,-50.8*,44.6%,-0.8
O=[N+]([O-])c1ccc(OCCCCCN2CCOCC2)cc1,1.7%,-23.2,-21.6%,-12.7
O=C(CSc1n[nH]c(-c2ccncc2)n1)c1cccc([N+](=O)[O-])c1,6.6%,-69.1*,23.0%,-2.8
COc1ccc(OC)c(CCNc2nc3cc(OC)c(OC)cc3c3nc(-c4cccnc4)nn23)c1,x,x,2.9%,-14.4
CCCCCNC(=O)C1CCC(Cn2c(=O)c3sccc3n(CC)c2=O)CC1 (stereo not given),x,x,8.7%,-16.8
Oc1nc(Nc2ccc(F)cc2)sc1/C=C1\C=Nc2ccccc21,28.4%,-10.5,u,-1.7
CC(C)(C)NC(=O)NC(=O)COc1ccc(Br)cc1Br,13.1%,-5.9,10µM*,3.0
CCOc1ccc(CCNC(=O)c2ccc3c(c2)c(C)c(C)n3C)cc1,x,x,u,5.6
Cc1c(Cl)cccc1Nc1nc(NCCO)c2ccccc2n1,10.0%,-0.4,2.51µM*,-8.1
O=C(Nc1c(C(=O)N2CCC(N3CCCCC3)CC2)oc2ccccc12)c1ccc(F)cc1,8.1%,-11.7,u,-9.6
COc1ccc(NC(=O)c2cc(-c3ccccc3)nc3c2c(C)nn3-c2ccccc2)c(OC)c1,-1.3%,33.1,-12.4%,1.9
CCC(c1nnnn1-c1ccc2c(c1)OCCO2)N1CCN(c2ccccc2)CC1 (stereo not given),6.0%,67.8,-11.7%,4.4
CCOC(=O)c1c(NC(=O)Cc2ccccc2)sc2c1CCN(C)C2,3.8%,u,-9.5%,-10.8
CCOC(=O)c1cc(-c2ccccc2)n(CCCC(=O)Nc2cccc(Cl)c2C)c1C,x,x,u,-21.3
Cc1ccc(CN2C(=O)C(CC(C)C)Nc3ncnc(N4CCN(c5ccccc5)CC4)c32)cc1 (stereo not given),-1.0%,-54.6*!,u,-13.5
CCn1c2ccccc2c2cc(NC(=O)CN3CCCC3)ccc21,7.2%,-17.8,u,-11.9
Cc1ccc(-c2noc(CN(C(=O)CCN3C(=O)c4ccccc4C3=O)C(C)C)n2)cc1,0.0%,28.6,-6.3%,6.5
O=Cc1c(Sc2ccccn2)nc2ccccn2c1=O,0.0%,-51.7*,u,2.7
Cc1ccc(S(=O)(=O)N2CCOCC2)cc1NC(=O)CSc1ncccn1,-30.0%,0.8,10.7%,-2.2
SMILES,GLP-1R agonist,DRD3 antagonist,GLP-1R inv ag,DRD3 agonist
CCOc1cccc(CN2CCCC(C(=O)c3cc(Cl)ccc3OC)C2)c1O (stereo not given),2.5%,-106.5*,u,-20.1
CCc1ccc(NC(=O)Cn2c(=O)n(CCCC(=O)NCCc3ccc(OC)c(OC)c3)c(=O)c3ccccc32)cc1,0.1%,x,6.2%,1.0
CCN1CCN(C(=O)Cn2nc(-c3ccc(Cl)cc3)ccc2=O)CC1,9.0%,-6.7,2.82µM*,-25.0
O=C1N[C@@H](Cc2c[nH]c3ccccc23)COC(=O)[C@@H](Cc2ccc(F)cc2)C/C=C\C[C@H]1CC(=O)N(CCO)Cc1ccccc1,-5.9%,27.2,8.91µM*,9.4
O=C(c1ccccc1)N(Cc1ccccc1)Cc1ccccc1,14.5%,-28.6,u,-3.4
CC1Nc2ncnc(N3CCOCC3)c2N(Cc2ccccc2)C1=O (stereo not given),-2.0%,2.1,16.4%,8.1
COc1cccc(CNC(=O)C2=C(C)C(=O)OC23CCN(C(C)=O)CC3)c1OC,x,x,16.3%,2.3
Cc1cc(C(=O)COC(=O)c2ccc[nH]c2=O)c(C)n1C1CC1,-0.1%,8.1,-9.2%,32.9*
CC(=O)N1CCc2c(sc(NC(=O)c3ccc([N+](=O)[O-])o3)c2C(N)=O)C1,-5.9%,-91.1*,7.6%,-8.5
CCN(CC)C(=O)C1CCCN(c2ccc([N+](=O)[O-])cc2/C=N/NC(=O)c2cccc(Br)c2)C1 (stereo not given),-13.1%,-10.4,2µM*,-2.9
CCN1CCc2c(sc(NC(=O)Cc3ccccc3)c2C(N)=O)C1,5.4%,u,6.8%,-14.7
C[C@@H]1CC2[C@@H]3C[C@H](F)C4=CC(=O)C(Cl)=C[C@]4(C)[C@@]3(F)[C@H](O)C[C@]2(C)[C@@]1(O)C(=O)CO (stereo not given in full),-0.4%,x,x,x
CCCCn1cc(S(=O)(=O)c2ccc(OC)cc2)c(=O)c2cc(F)c(F)cc21,x,x,9.6%,-0.6
CCCCN(CCCNC(=O)CN1N=C(c2ccccc2)CCC1=O)c1ccccc1,x,x,10µM*,-16.6
COc1cc(-c2nc3ccc(C)cn3c2Nc2ccc(Cl)cc2)ccc1O,x,x,3.55µM*,-0.7
O=C(c1ccco1)N1CCCC(N2CCN(c3cccc(C(F)(F)F)c3)CC2)C1 (stereo not given),7.2%,-65.5*,u,-18.4
CC(=O)N1CCCc2ccc(NC(=O)c3ccc(C(F)(F)F)cc3)cc21,x,x,-30.8%,4.9
COc1ccc(CNC(=O)Cc2c(C)c3cc4c(C)coc4c(C)c3oc2=O)cc1OC,x,x,9.2%,10.2
Fc1ccc(CN2CCN(C(c3ccccc3)c3ccccc3)CC2)cc1,-2.9%,-82.4*,u,-23.3
COc1ccc(/C=C\C(=O)NC2CC(=O)N(c3ccccc3)C2)cc1OC (stereo not given),x,x,2.9%,-7.5
O=C(NCc1ccncc1)c1cccc(S(=O)(=O)NCc2ccccc2)c1,1.7%,-5.1,4.9%,-0.2
Cn1c(SCc2nc(-c3ccccc3)no2)nnc1-c1cccs1,5.4%,11.1,0.0%,32.3*
O=C(Nc1ccc(Cn2cccn2)cc1)c1ccc(COc2cccc(Br)c2)cc1,0.5%,12.7,5.01µM*,-0.2
CC(=O)c1cccc(NC(=O)c2cc3sc(Cl)cc3n2C)c1,x,x,-21.5%,-0.9
Cc1cc(C)c(S(=O)(=O)N2CCCCC2)cc1N(C)S(=O)(=O)c1ccc(Cl)cc1,-3.4%,5.2,12.6µM*,-4.9
CC(C)NS(=O)(=O)c1ccc(NC(=S)NC(=O)c2cccc([N+](=O)[O-])c2)cc1,0.6%,-94.1*,9.6%,-59.3
CCOC(=O)c1c(NC(=O)C2CCCCC2)sc2c1CCN(C(C)C)C2,6.8%,-60.4*,u,-11.8
O=C(CNCC1CCCCC1)Nc1ccccc1N1CCCCC1,-7.6%,0.0,u,0.0
Cc1ccc(-c2nn(C)c(=O)c3ccccc23)cc1CO,3.1%,-50.3*,55.7%,-2.4
